Compound activity deposited in PubChem by Sanford-Burnham Center for Chemical Genomics.
NALP1 yeast inh = inhibitors of NALP1 inflammasome in yeast | S. cerevisiae NALP1/ASC/caspase-1 growth, X-gal OD620, 72 h | inhibition, % at 10 µM | 280,000 tested, 0.61% active | AID 2071; in the data active = inhibition mostly above about 24%, no sharp cut-off; inactive = mostly below about 32%
NLRP3 yeast inh = blocks the NALP3 inflammasome reconstituted in yeast; Yeast reconstituted NLRP3/ASC/caspase-1, beta-gal luminescence, 24 h; 330,000 tested, 0.39% active; inhibition, % at 10 µM;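 active = inhibition of 50% or more; inactive = inhibition below 50%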
TIM10 inh = growth inhibitors of TIM10 yeast strain. S. cerevisiae TIM10 strain growth, BacTiter-Glo luminescence, 24 h. inhibition, % at 10 µM. 330,000 tested, 1.4% active. AID 463195;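 active = inhibition of 40% or more at the single tested concentration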;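 note: wild-type TIM10 isogenic control strain grown at permissive 25 °C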
tim23-1 inh = inhibits growth of tim23-1 mutant yeast; 330,000 tested, 1.3% active; AID 463212; inhibition, % at 20 µM; S. cerevisiae tim23-1 growth, BacTiter-Glo luminescence, 24 h;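 active = growth inhibition of the mutant yeast at or above 50%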;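 note: temperature-sensitive mutant grown at 25 °C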
tim10-1 inh = inhibits growth of tim10-1 mutant yeast; S. cerevisiae tim10-1 ts strain growth, BacTiter-Glo, 24 h; 330,000 tested, 2.2% active; inhibition, % at 20 µM;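 active = inhibition of at least 40%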;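 note: mutant grown at 25 °C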
tim23-1 confirm = confirmation of tim23-1 mutant yeast growth inhibitors; shares compounds with tim23-1 inh; S. cerevisiae tim23-1 growth, BacTiter-Glo luminescence, 24 h; inhibition, % at 20 µM; 4,400 tested, 83% active; AID 463218;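 active = inhibition above about 39% in either of two replicate wells at 20 µM, limit read from the data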;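 note: temperature-sensitive tim23-1 mutant grown at 25 °C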
Numbers stand for hits; 0 = inactive; - = not tested or not shown. Rows were chosen to be rich in hits. Some 4.1% of all compounds tested hit in one or more screens of this group.

SMILES	NALP1 yeast inh	NLRP3 yeast inh	TIM10 inh	tim23-1 inh	tim10-1 inh	tim23-1 confirm
Cc1c2ccccc2nc2ccccc12	-	0	0	70.4	0	62.6
COc1ccc(Cn2c(-c3ccco3)nc3c(c(=O)c4ccccc4n3C)c2=O)cc1	-	0	0	0	0	-
CCOC(=O)c1sc(NC(=O)Nc2cccc(Cl)c2)cc1C	0	0	0	0	0	-
O=C(O)c1ccccc1-c1ccccc1C(=O)NCCCO	0	0	0	0	0	-
Cc1[nH]c(C(=O)N/N=C/c2ccc(C(=O)O)cc2)c(C)c1C(=O)N/N=C/c1ccc(C(=O)O)cc1	0	0	0	0	0	-
O=C(/C=C/c1ccccc1)c1ccccc1	0	0	0	0	0	-
Cc1ccc(C(C)NC(=S)NC2CCCCC2)cc1C (stereo unspecified)	0	0	0	55	0	0
C[C@]12C=CC(=O)C=C1CCC1C2CC[C@@]2(C)C1CCC21OCCO1 (stereo partly specified)	-	0	0	0	0	-
COc1cc(/C=C/C(=O)OCC(=O)NCc2ccccc2OC)ccc1O	-	0	0	89	0	0
CC1CCCC(NS(=O)(=O)c2cc(Br)cnc2N)C1C (stereo unspecified)	0	0	0	55	0	45
COc1ccc(-c2cc(-c3ccccc3O)[nH]n2)cc1	0	0	0	68.9	0	62.5
Cc1ccc(NCC(=O)N/N=C\c2ccc([N+](=O)[O-])o2)cc1	0	0	0	54.7	0	41.0
Cc1scc(C(=O)N/N=C/c2ccco2)c1C	0	0	0	0	0	-
CCCSC1=C(C#N)C(c2ccccc2C)CC(=O)N1 (stereo unspecified)	0	0	0	51	0	44
Cc1ccc(NC(=O)Nc2c(C)n(C)n(-c3ccccc3)c2=O)cc1	0	0	0	94.2	0	0
Cc1occc1C(=O)N/N=C/C(Br)=C/c1ccccc1	0	0	0	54.6	0	75.4
COc1cccc(NC(=O)COC(=O)Cn2c(C)csc2=O)c1	-	0	0	0	0	-
Cc1cc([N+](=O)[O-])cc(/C=N/n2c(C)nc3ccccc3c2=O)c1O	0	0	0	79.1	0	65.8
CC(=O)Nc1ccc2c(c1)CCc1ccccc1-2	0	0	0	0	0	-
CCOC(=O)/C(C#N)=C/c1cc2cc(C)c(C)cc2nc1Cl	-	0	0	61.9	0	69.5
CC1(C)CC(=O)C=C(c2ccc3[nH]ccc3c2)C1	-	0	0	54	0	0
Clc1ccc2oc(-c3ccccc3)nc2c1	0	0	0	0	0	-
O=C(NCCc1ccccc1)c1cccc2c1C(=O)N(C1CCCCC1)C2	0	0	0	50.6	0	0
CCCCN1Cc2ccccc2Oc2cc(Br)ccc2S1(=O)=O	-	-	0	50.6	0	0
N#Cc1cccnc1N1CCN(C(=O)c2ccc3c(c2)S(=O)(=O)c2ccccc2C3=O)CC1	-	0	0	0	0	-
SMILES	NALP1 yeast inh	NLRP3 yeast inh	TIM10 inh	tim23-1 inh	tim10-1 inh	tim23-1 confirm
O=C(NC1CCCC1)c1c(O)nc2sccn2c1=O	-	0	0	55.6	0	0
Cc1cc(C(=O)CN2C(=O)c3ccccc3S2(=O)=O)c(C)n1-c1ccccc1	0	0	0	0	0	-
S=c1[nH]nc(COc2ccccc2)n1C1CCCCC1	0	0	0	0	0	-
FC(F)(F)c1ccccc1-c1nc(-c2ccncc2)no1	0	0	0	0	0	-
Cc1cc(NC(=O)CSc2ncnc3c2cnn3-c2cccc(Cl)c2)no1	0	0	0	0	0	-
COc1ccc(/C=C/C(=O)OCC(=O)Nc2ccc(C)cc2)cc1S(=O)(=O)N1CCOCC1	0	0	0	0	0	-
O=C(COC(=O)c1cc([N+](=O)[O-])ccc1N1CCOCC1)NCc1ccc(Cl)cc1Cl	0	0	0	50.9	0	48.0
COc1ccc(C(=O)c2coc3ccc(OC(C)=O)cc23)cc1	0	0	0	0	0	-
Cc1ccn2cc(C(=O)Nc3ccccc3N3CCOCC3)nc2c1	0	0	0	56	0	41
Nc1ncnc2c1ncn2[C@@H]1O[C@H](CO)C[C@@H]1O	0	0	0	56	0	59
Cc1ccccc1C(=O)NC1CCCCCCC1	0	0	0	0	0	-
O=C(/C(=C/O)N=Nc1ccccc1)c1ccncc1	0	0	0	56.2	0	0
Cn1c(=O)c2c(nc(CN3CCc4ccccc4C3)n2Cc2cccc(Cl)c2)n(C)c1=O	-	0	0	51.3	0	54.4
C/C(=N\Nc1ccc([N+](=O)[O-])cc1)c1cccc(N)c1	0	0	0	0	0	-
Oc1ccccc1/C=N/n1c(-c2ccccc2)n[nH]c1=S	0	0	0	51	0	0
Cc1ccc(N2C(=O)CSC23C(=O)Nc2ccccc23)cc1 (stereo unspecified)	0	0	0	0	0	-
FC(F)Oc1ccc(/C=N/n2c(Cc3ccc(Br)cc3)n[nH]c2=S)cc1	0	0	0	51	0	53
CCOC(=O)c1cn(-c2ccccc2)nc1-c1ccncc1	0	0	0	51	0	46
COc1cccc(NC(=O)c2cc3cccc(OC)c3o/c2=N\O)c1	0	0	0	57.5	0	47.1
Cc1cccc(NC(=S)NNc2cccc(Cl)c2)c1	0	0	0	52.3	0	55.3
Nc1ccc2nc(SCc3cccc(F)c3)sc2c1	0	0	0	56.7	0	45.8
O=C(COc1ccc2ccccc2c1Br)Nc1cccnc1	0	0	0	51.7	0	0
CCN1CCN(C(=O)c2cc(-c3ccc(Cl)s3)nc3ccccc23)CC1	0	0	0	0	0	-
Nc1nc(COc2ccccc2)cs1	0	0	0	0	0	-
CCc1ccc(OCC(=O)NNC(=O)c2cc(S(=O)(=O)N(C)C)ccc2N2CCCC2)cc1	-	0	0	0	0	-
SMILES	NALP1 yeast inh	NLRP3 yeast inh	TIM10 inh	tim23-1 inh	tim10-1 inh	tim23-1 confirm
COc1c(Br)cc(/C=N/n2c(-c3ccccc3)n[nH]c2=S)c(O)c1Br	0	0	0	62	0	60
Cc1c(Br)cnn1C(C)C(=O)N1CCN(c2ccccc2F)CC1 (stereo unspecified)	-	0	0	0	0	-
CCN(CC)S(=O)(=O)c1ccc(C(=O)OCn2nnc3ccccc3c2=O)cc1	0	0	0	70.4	0	56.1
O=C(Cn1ccc(C(F)(F)F)n1)N/N=C/c1ccc(N2CCOCC2)cc1	0	0	0	0	0	-
CC(CN1CCN(Cc2ccccc2)CC1)OC(=O)c1ccco1 (stereo unspecified)	-	0	0	0	0	-
CCCn1c(SCC(=O)N2CCCC(C)C2)nnc1-c1cccnc1 (stereo unspecified)	0	0	0	0	0	-
OC[C@@H]1[C@@H](c2ccc(Cl)cc2)C(c2ccc(F)cc2)=NN1c1ccccc1	-	-	0	56.3	0	0
O=S(=O)(NCC1CCCO1)c1ccc(Cl)cc1 (stereo unspecified)	0	0	0	0	0	-
